Experimental data taken from PubChem BioAssay AID504465 (National Center for Advancing Translational Sciences (NCATS), 2011).
Screen size: about 2,100 compounds; about 210 (10%) were called active. Another 53% or so got no clear call; they are omitted. Calls come from the whole dose curve; as a rule, active = well fitted inhibition curve with a large enough effect; inconclusive = small, poorly fitted or top-dose-only effect, or effect the other way; inactive = no such curve, though single readings can be large or run the other way. The list shows a part of the results. Where a call stands in place of a potency, no number is given.

Experiment: IN Cell qHTS Assay for Inhibitors of the mTORC1 Signaling Pathway in MEF (Tsc2-/-, p53-/-) Cells: Sytravon; note: nearly all actives have a fitted effect of over 60% in size
Settings: phospho-rpS6 immunofluorescence, 24 h; series mostly up to 38.3 µM
Method in brief: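 Tsc2-/-, p53-/- MEFs (empty-vector) treated with compound 24 h at 37 degree Celsius, then fixed and stained for phospho-rpS6 Ser235/236 (Alexa-488) plus Hoechst. Reported as % positive cells, thresholds set against 7.5 nM rapamycin and DMSO wells.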
Potency is the fitted concentration of half-maximal effect.

Structure (SMILES)	Potency
COc1ccccc1N1CCN(CC(O)COc2ccc(C)cc2C(C)(C)C)CC1 (configuration not stated)	inactive
CCOC(=O)c1cc(S(=O)(=O)NCc2ccc(C)cc2)[nH]n1	inactive
O=C(Nc1ccc(F)c(Cl)c1)c1cc(S(=O)(=O)N2CCc3ccccc3C2)ccc1F	inactive
COc1ccccc1NC(=O)c1c(NCc2ccc(C)o2)sc2c1CCCCC2	inactive
Cc1ccccc1S(=O)Cc1ccc(C(=O)N2CCN(c3cccc(C)c3C)CC2)o1 (configuration not stated)	3.69 µM (active)
Cc1ccccc1Oc1nc2ccccn2c(=O)c1/C=C(\C#N)c1nc2ccccc2[nH]1	inactive
CCOC(=O)c1ccc2c(c1)N(Cc1cccc([N+](=O)[O-])c1)C(=O)c1ccccc1S2	inactive
Cc1cc(C)cc(OCC(=O)NCC(c2ccc(Cl)cc2)N2CCCCC2)c1 (configuration not stated)	inactive
COc1ccc2nc(C)cc(Nc3ccc(Cl)c(Cl)c3)c2c1	13.1 µM (active)
Cc1ccc(S(=O)(=O)c2nnn3c2nc(NCc2cccs2)c2sccc23)cc1	inactive
COc1ccc(N2CCN(C(=O)C(C)n3nc(C)c4sc5ccccc5c4c3=O)CC2)cc1 (configuration not stated)	1.85 µM (active)
CC(C)c1cnc2c(c1SCC(=O)c1ccc(Cl)cc1)c(=O)n(C)c(=O)n2C	inactive
CC(C)c1ccc(CNCCSc2nnnn2C)cc1	inactive
CC1=C(C(=O)OCC2CCCCC2)C(c2ccc(Cl)cc2)CC(=O)N1 (configuration not stated)	inactive
Cc1ccc(OCCn2c(CNc3cccc(C)c3)nc3ccccc32)cc1	inactive
COc1cccc(-c2nc3c(c(SCC(=O)Nc4cccc(C)c4C)n2)Cc2c(CO)cnc(C)c2O3)c1	inactive
CCCN(CCC)CCCNC(=O)c1cc2c(-c3ccc(OC)c(OC)c3)nn(C)c2s1	16.5 µM (active)
CC1CCCN(CCCNC(=O)c2ccc3c(c2)N(Cc2cccc(Cl)c2)C(=O)c2ccccc2S3(=O)=O)C1 (configuration not stated)	inactive
Cc1oc2ccc(O)c(CN(C)Cc3ccccc3)c2c1C(=O)Nc1cccc(Cl)c1C	inactive
Cc1cccc(OCC(=O)Nc2ccccc2OCc2cc(=O)n3ccccc3n2)c1	inactive
CCCN1C(=O)C(O)(CC(=O)c2ccc(C(C)C)cc2)c2ccccc21 (configuration not stated)	inactive
CCc1cccc(NC(=O)c2ccc(CNS(=O)(=O)c3ccc4c(c3)C(C)(C)C(=O)N4C)cc2)c1	inactive
CCOc1cc(C2c3c(-c4ccc(Br)cc4)n[nH]c3C(=O)N2c2ccc(Cl)cc2)ccc1O (configuration not stated)	inactive
CCOc1ccc(CNCc2c(C(=O)O)n(Cc3ccccc3C)c3cc(OC)ccc23)cc1OC	inactive
O=C(Nc1ccc(Cl)cc1F)c1cc(S(=O)(=O)NC2CCCCCC2)ccc1F	inactive

Structure (SMILES)	Potency
COc1ccc(NC(=O)Cn2c(=O)n(CCCC(=O)NCc3ccccc3OC)c(=O)c3ccccc32)cc1Cl	inactive
COc1ccc(/C=C/C(=O)Nc2ccc3nc4c(c(Nc5ccc(OC)c(OC)c5)c3c2)CCCC4)cc1	3.69 µM (active)
COc1ccc(-c2nc(CN3CCC(C(=O)NCCCN4CCN(c5ccccc5F)CC4)CC3)c(C)o2)cc1OC	13.1 µM (active)
O=C(CCCn1c(=O)c2ccccc2n(Cc2cccc(Cl)c2)c1=O)NCCc1ccc(Cl)cc1	inactive
Cc1ccc(NC(=O)c2c(C)oc3ccc(O)c(CN4CCCCCC4)c23)cc1	inactive
CCCOc1ccc(Oc2nc(NCC(C)C)nc(N(C)C)n2)nn1	inactive
CC1CCc2nc3ncn(CC(=O)Nc4cccc(C#N)c4)c(=O)c3cc2C1 (configuration not stated)	inactive
CCCCN1C(=O)C(O)(c2c(C)[nH]c3ccccc23)c2cc(Br)ccc21 (configuration not stated)	inactive
COc1ccc(C(=O)c2cn(Cc3cccc(C)c3)c3cc4c(cc3c2=O)OCO4)cc1	inactive
COc1ccccc1Cc1nc2ccccc2nc1SCC(=O)N1CCCCC1	inactive
Cc1sc2ncn(CC(=O)N3CCN(c4ccc(Cl)cc4)CC3)c(=O)c2c1S(=O)(=O)N1CCN(c2ncccn2)CC1	inactive
CC(C)COc1ccc(C(=O)NCC2(N3CCN(C)CC3)CCCCC2)cc1	16.5 µM (active)
COc1ccc(NC(=O)CCCN2C(=O)CCn3nc(-c4cn(C)c5ccccc45)cc32)cc1	inactive
CCS(=O)(=O)N1CC(=O)N(c2ccc(Cl)cc2C)C(C)(C(=O)NC2CCCCC2)C1 (configuration not stated)	inactive
Cc1cc(C)c2c(=O)c3c(oc2c1)C(=O)N(Cc1ccc(F)cc1)C3c1cccc(O)c1 (configuration not stated)	inactive
COc1ccc(NC(=O)Cn2c(=O)n(Cc3ccco3)c(=O)c3cc(OC)c(OC)cc32)cc1	14.7 µM (active)
CC(C)S(=O)(=O)c1oc(-c2ccc(F)cc2)nc1S(=O)(=O)c1ccc(F)cc1	0.826 µM (active)
COc1ccc(CNC(=O)CCCN2C(=O)CSc3c2c(C)nn3-c2ccccc2)cc1	inactive
COc1ccc(-c2nc(SCC(=O)Nc3ccc4c(c3)OCCO4)c(-c3ccc(F)cc3)[nH]2)cc1	inactive
COc1ccc(-n2c(=O)c3ccc(C(=O)NCc4ccc(C)cc4)cc3n(CC(=O)Nc3ccc(F)cc3)c2=O)cc1	14.7 µM (active)
Cc1ccc(CCNC(=O)c2c3c(nc4ccccc24)C(=O)N(C2CCCCC2)C3)cc1	inactive
COc1ccc(Br)c(C(=O)Nc2cc3c(cc2N2CCCC2)n(C)c(=O)c(=O)n3C)c1	inactive
CCCN1CCN(CCCNC(=O)c2cc3c(s2)-c2c(C)cccc2OC3)CC1	18.5 µM (active)
COc1ccc(N2CCN(CC(O)COc3ccc(C)c(C)c3)CC2)cc1 (configuration not stated)	inactive
CCC(C(=O)Nc1ccc(C)c(Cl)c1)n1c(=O)c(-c2ccccc2NC(C)=O)nc2ccccc21 (configuration not stated)	inactive

Structure (SMILES)	Potency
CCOC(=O)CN1C(=O)C(O)(CC(=O)c2cc(OC)ccc2OC)c2ccccc21 (configuration not stated)	inactive
COc1ccc(NC(=O)CN2C(=O)C(=O)c3ccccc32)c(OC)c1	inactive
Cc1ccccc1C(=O)N1CCC(c2nc3ccccc3s2)CC1	inactive
N#Cc1ccc(-c2cccs2)nc1SCC(=O)Nc1cccc(C(F)(F)F)c1	inactive
CC(C)(C)c1ccc(NC(=O)CSc2nnc3scc(-c4ccccc4)n23)cc1	inactive
Cc1ccc(Cl)cc1N1CCN(C(=O)c2cnn(-c3ccc(Cl)cc3)c2C2CCNCC2)CC1	13.1 µM (active)
CCOC(=O)c1c(NC(=O)c2nc(S(C)(=O)=O)ncc2Cl)sc(C(C)=O)c1C	5.85 µM (active)
CC(C)c1ccc(NC(=O)CSC2=Nc3ccccc3C3=NC(CCC(=O)NCc4ccc(F)cc4)C(=O)N23)cc1 (configuration not stated)	inactive
CCCn1c2ccccc2c2cnn(CC(=O)N(CCCOC)Cc3ccco3)c(=O)c21	inactive
CC(C)C(=O)OC1=CN(Cc2ccccc2)S(=O)(=O)c2ccccc21	inactive
CCCCNC(=O)CSc1nc2n[nH]c(C)c2c(=N)n1-c1cccc(Cl)c1C	inactive
Cc1ccc(Cl)cc1-n1ncc2c(NC3CCCCCC3)ncnc21	inactive
Cc1cc(C)cc(NS(=O)(=O)c2ccc(-c3cc(C)no3)s2)c1	inactive
Cc1oc2ccc(O)c(CN3CCCCCC3)c2c1C(=O)Nc1cccc(Cl)c1C	inactive
Cc1ccc(NC(=O)N2CC3CCCN3c3ccccc32)cc1Cl (configuration not stated)	inactive
CC(C)CN(CC(C)C)S(=O)(=O)c1ccc(C(=O)Nc2sc3c(c2C(N)=O)CC(C)(C)NC3(C)C)cc1	inactive
CCOC(=O)c1cnc2ccc(C)cc2c1Nc1ccc(OCc2ccccc2Cl)cc1	inactive
CCC1=Nc2cc(C(=O)NCC(C)c3ccccc3)ccc2Sc2ccc(C)cc21 (configuration not stated)	inactive
Cc1ccc(C)c(CN2C(=O)c3ccccc3S(=O)(=O)c3ccc(C(=O)NCCCN4CCCC(C)C4)cc32)c1 (configuration not stated)	5.21 µM (active)
O=C(CSc1cn(CCNC(=O)c2ccccc2F)c2ccccc12)Nc1ccc(F)cc1	inactive
CCN1CCN(c2cc(C)c3cc(NC(=O)/C=C/c4ccc(C)cc4)ccc3n2)CC1	5.21 µM (active)
Cc1cc(C)c(NC(=O)Cn2c(=O)n(CCC(=O)NCc3ccc4c(c3)OCO4)c(=O)c3ccccc32)c(C)c1	inactive
Fc1ccc(-c2csc(=Nc3cccc(C(F)(F)F)c3)n2Cc2ccc3c(c2)OCO3)cc1	inactive
CCCCc1ccc(C(=O)Nc2ccc3nc(N4CCN(CC)CC4)cc(C)c3c2)cc1	2.61 µM (active)
CCC(C)NC(=O)CSc1nc2cc3c(cc2c(=O)n1CCCC(=O)NCCc1ccc(OC)c(OC)c1)OCO3 (configuration not stated)	inactive

Structure (SMILES)	Potency
COc1ccc(C2=CC(c3ccc(F)cc3)n3ncc(C(=O)Nc4ccc(C)cc4)c3N2)cc1 (configuration not stated)	inactive
CCCCCn1c(-c2cccc(C)c2)nc2ccccc21	inactive
CCOc1ccc(-c2oc3ccccc3c(=O)c2O)cc1OCC	inactive
Cc1noc(/C=C/N(C)C)c1S(=O)(=O)N1CCCC(C(=O)Nc2ccc(F)cc2F)C1 (configuration not stated)	inactive
COc1ccc(C)cc1NC(=O)c1cc(S(=O)(=O)N2CCN(c3cccc(C)c3C)CC2)ccc1F	inactive
COc1ccc(CCNC(=O)c2ccc3c(c2)N=C(C)c2cc(C)ccc2S3)cc1OC	inactive
O=C(Cn1cc(SCc2ccc(Cl)cc2)c2ccccc21)N1CCCC1	inactive
Cc1ccc(NC(=O)c2cc(S(=O)(=O)N3CCc4ccccc43)ccc2F)cc1Cl	inactive
COc1ccc(Nc2c3c(nc4nncn24)CCC3)cc1OC	inactive
CCOc1ccc(N(C(=O)Cn2nnc3ccccc32)C(C(=O)NCc2ccccc2)c2ccc(OC)cc2)cc1 (configuration not stated)	inactive
Cc1cccc(CN2CCC(CNc3ncnc4onc(-c5ccc(Cl)cc5)c34)CC2)c1	7.36 µM (active)
Cc1nc(-c2ccc(F)cc2)sc1CCNC(=O)C(=O)Nc1ccc2c(c1)OCCO2	inactive
CCCc1cc(=O)oc2cc(C)c3c(-c4ccccc4)c(C)oc3c12	inactive
Cc1c(Cl)cccc1NC(=O)NCc1c(-n2cccc2)sc2c1CCCC2	inactive
COc1cc(C2CC(=O)Nc3cc4c(cc32)OCCO4)cc(OC)c1O (configuration not stated)	inactive
Cc1oc2ccc(O)c(CN3CCC(C)CC3)c2c1C(=O)Nc1ccccc1	5.21 µM (active)
Cc1cc(C)cc(NS(=O)(=O)c2ccc(-c3cc(C)no3)cc2)c1	inactive
O=C(NCc1ccccc1Cl)C1CCCN(c2nc3ccccc3n3cccc23)C1 (configuration not stated)	inactive
Cc1ccc(CNC(=O)Cn2c(SCC(=O)Nc3ccc(F)cc3)nc3ccccc32)cc1	5.21 µM (active)
COc1ccc(NC(=O)c2c(NCc3ccc(C)o3)sc3c2CCCCC3)c(OC)c1	inactive
Cc1cc(C)c(NS(=O)(=O)c2ccc(-c3cnc(C4CC4)o3)cc2)c(C)c1	11.7 µM (active)
Cc1cccc(CC(=O)Nc2ccc3nc(N4CCC(C)CC4)cc(C)c3c2)c1	inactive
